# According to PubChem BioAssay (NCATS):
# Results filed as inconclusive are left out. The source made the active and inactive calls. Unless noted, calls follow the shape of the dose curve; as a rule, active = well fitted curve in the direction sought with a large enough effect; inconclusive = small, poorly fitted or top-dose-only effect, or another doubt; inactive = no such curve, though single readings can be large; an effect the other way counts as inactive or inconclusive. Where a SMILES comes first, the peptide text is derived from it. [ ]: non-standard residue; d: D form. Dip = N[C@H](C(=O)O)C(c1ccccc1)c1ccccc1
# Assays:
# [1] = Primary qHTS for inhibitors of nuclear receptor binding SET domain protein 2 (NSD2) in an isogenic RCH-ACV NSD2 p.E1099K mutant (9B) (AID 1645876); also: potency is read from the fitted curve at half-maximal effect; nearly all actives have a fitted effect of over 70% in size
# [2] = Primary qHTS for inhibitors of nuclear receptor binding SET domain protein 2 (NSD2) in an RCH-ACV wild type WT cells (2C) (AID 1645877); also: potency is read from the fitted curve at half-maximal effect; nearly all actives have a fitted effect of over 70% in size
# [3] = NCATS anti-infectives library activity on HEK293 viability as a counter-qHTS vs the C. elegans viability qHTS (AID 1745854);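 also: HEK293 cells exposed to compounds for 24 hr before the viability read; % is scaled to controls: 0 for no effect and ±100 for the full control effect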
# Outline: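 Cytotoxicity in human HEK293 cells is measured by ATP-dependent CellTiter-Glo luminescence following a 24 hr incubation with titrated library compounds at 37C. Top final concentration is 41.7 uM.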
# [4] = molecular target: Phospholipid hydroperoxide glutathione peroxidase GPX4 (Homo sapiens) (UniProt P36969); assay: Primary qHTS Assay for Inhibitors of Recombinant Selenoprotein Glutathione Peroxidase 4 (GPX4) (AID 1845192); also: nearly all actives have a fitted effect of over 65% in size; as to activity change, negative = inhibition: % is scaled to controls: 0 for no effect and ±100 for the full control effect
# Sequence of Phospholipid hydroperoxide glutathione peroxidase GPX4 (Homo sapiens) (P36969 whole entry, looked up): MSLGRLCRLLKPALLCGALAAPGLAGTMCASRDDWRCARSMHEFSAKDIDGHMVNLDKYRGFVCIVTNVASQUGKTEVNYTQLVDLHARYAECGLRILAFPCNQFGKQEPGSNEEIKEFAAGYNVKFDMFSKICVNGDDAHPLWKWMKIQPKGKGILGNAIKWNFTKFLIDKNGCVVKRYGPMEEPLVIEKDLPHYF
# Outline: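 NADPH consumption, followed by fluorescence at 340/450 nm between 0 and 15 min, reports GPX4 activity via coupled glutathione reductase (100 nM). Enzyme 200 nM was pre-exposed to compound 30 min; 0.5 mM cumene hydroperoxide and 1 mM GSH served as substrates.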
# [5] = molecular target: Glutathione peroxidase 1 (Homo sapiens) (UniProt P07203); assay: Primary qHTS Assay for Inhibitors of Recombinant Selenoprotein Glutathione Peroxidase 1 (GPX1) (AID 1845191); also: nearly all actives have a fitted effect of over 65% in size
# Sequence of Glutathione peroxidase 1 (Homo sapiens) (P07203 whole entry, looked up): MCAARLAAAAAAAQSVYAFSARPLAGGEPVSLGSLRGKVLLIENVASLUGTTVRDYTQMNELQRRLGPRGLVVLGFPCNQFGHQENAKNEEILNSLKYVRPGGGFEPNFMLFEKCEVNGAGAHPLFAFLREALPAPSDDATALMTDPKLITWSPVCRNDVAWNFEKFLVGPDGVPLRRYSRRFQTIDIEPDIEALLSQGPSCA
# Outline: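 10 nM GPX1 + cpd, 30 min RT; start w/ 1 mM GSH, 0.5 mM cumene hydroperoxide, 0.5 mM NADPH, 100 nM GR, 0.01% BSA; buffer 50 mM Tris-HCl pH 7.5, 2 mM EDTA, 150 mM NaCl; Fl 340/450, 0 & 15 min.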
# [6] = qHTS drug screen for cell cycle checkpoint inhibitors in PARPi-resistant BRCA-mutant ovarian cancer cell lines. (AID 1963452; calls by dose curve); settings: PEO1/OlaR viability, CellTiter-Glo luminescence, 96 h, stronger effect = lower value
# Outline: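 PEO1, PEO4 and PEO1/OlaR ovarian cancer cells, 600 per well, exposed 96 h at 37C to a dilution series. Viability read by CellTiter-Glo luminescence, normalized to DMSO and empty wells; activity summarized as Z-AUC.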
# [7] = molecular target: Catechol O-methyltransferase (Homo sapiens) (UniProt P21964); assay: Confirmatory Screen for Target Class Profiling of Small Molecule Inhibitors of Methyltransferases (AID 1745852); settings: MTase-Glo luminescence, SAH detection, recombinant enzyme; measured here: COMT max response; stronger effect = lower value; as to activity change, negative = inhibition: % is scaled to controls: 0 for no effect and ±100 for the full control effect
# Sequence of Catechol O-methyltransferase (Homo sapiens) (P21964 whole entry, looked up): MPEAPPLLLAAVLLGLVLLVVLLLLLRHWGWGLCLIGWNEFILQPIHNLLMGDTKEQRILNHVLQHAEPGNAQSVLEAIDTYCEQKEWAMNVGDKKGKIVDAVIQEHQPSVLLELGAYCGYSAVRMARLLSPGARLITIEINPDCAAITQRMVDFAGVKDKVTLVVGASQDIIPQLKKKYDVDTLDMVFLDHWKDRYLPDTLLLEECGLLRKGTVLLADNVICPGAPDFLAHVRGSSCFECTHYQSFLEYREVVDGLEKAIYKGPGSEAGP
# [8] = molecular target: Guanidinoacetate N-methyltransferase (Homo sapiens) (UniProt Q14353); assay: as above; settings: MTase-Glo luminescence, SAH detection, recombinant enzyme; activity change, negative = inhibition: at 57.3 µM (top of the series) unless noted
# [9] = molecular target: Nicotinamide N-methyltransferase (Homo sapiens) (UniProt P40261); assay: as above; settings: MTase-Glo luminescence, SAH detection, recombinant enzyme; measured here: NNMT max response; stronger effect = lower value
# Sequence of Nicotinamide N-methyltransferase (Homo sapiens) (P40261 whole entry, looked up): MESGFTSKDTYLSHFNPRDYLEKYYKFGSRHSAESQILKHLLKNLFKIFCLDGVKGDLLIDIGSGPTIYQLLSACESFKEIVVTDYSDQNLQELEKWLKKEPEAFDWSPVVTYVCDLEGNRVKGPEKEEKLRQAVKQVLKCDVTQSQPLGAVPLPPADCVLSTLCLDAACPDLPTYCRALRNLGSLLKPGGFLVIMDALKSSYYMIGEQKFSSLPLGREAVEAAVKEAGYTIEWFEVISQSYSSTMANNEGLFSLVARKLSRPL
# [10] = molecular target: Phenylethanolamine N-methyltransferase (Homo sapiens) (UniProt P11086); assay: as above; settings: MTase-Glo luminescence, SAH detection, recombinant enzyme; measured here: PNMT max response; stronger effect = lower value
# Sequence of Phenylethanolamine N-methyltransferase (Homo sapiens) (P11086 whole entry, looked up): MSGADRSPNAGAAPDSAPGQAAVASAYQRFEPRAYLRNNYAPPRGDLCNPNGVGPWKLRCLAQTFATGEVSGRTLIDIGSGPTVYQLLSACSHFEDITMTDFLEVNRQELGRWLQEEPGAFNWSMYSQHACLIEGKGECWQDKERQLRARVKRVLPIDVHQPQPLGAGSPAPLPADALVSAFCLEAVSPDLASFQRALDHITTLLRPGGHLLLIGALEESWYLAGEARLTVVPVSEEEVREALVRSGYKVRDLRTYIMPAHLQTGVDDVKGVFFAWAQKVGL
# [11] = measured here: PEO1 parental Z-AUC
structure (smiles),measurement,setting,value
O=C(CCCCCCNC(=O)c1cnc(N(c2ccccc2)c2ccccc2Cl)nc1)NO,Potency,[1],2.63 µM (active)
same,Potency,[2],2.09 µM (active)
same,outcome,[3],inactive
same,Potency,[4],inactive
Cc1cc(C(=O)Nc2nc3cccc(Cl)c3n2C2CCCCN(C(=O)/C=C/CN(C)C)C2)ccn1 (stereo unspecified),Potency,[1],6.51 µM (active)
same,Potency,[2],6.51 µM (active)
same,Potency,[5],inactive
O=c1c(-c2ccc(O)cc2)coc2cc(O[C@@H]3O[C@H](CO)[C@@H](O)[C@H](O)[C@H]3O)ccc12,Potency,[1],16.6 µM (active)
same,Potency,[2],16.6 µM (active)
same,outcome,[3],inactive
same,Potency,[5],inactive
same,Potency,[4],inactive
COc1ccc(S(=O)(=O)Nc2cc(-c3csc(C#N)c3)ccc2C)cc1,Potency,[1],0.105 µM (active)
same,Potency,[2],0.118 µM (active)
same,Potency,[5],inactive
same,Potency,[4],inactive
C[C@@H](OC[C@@]1(c2ccccc2)CC[C@]2(CCC(=O)N2)CN1)c1cc(C(F)(F)F)cc(C(F)(F)F)c1,Potency,[1],9.34 µM (active)
same,Potency,[2],9.34 µM (active)
same,Potency,[5],inactive
same,Potency,[4],inactive
same,Z-AUC,[6],-0.524 (inactive)
same,Z-AUC,[6]; [11],-0.495
same,Z-AUC,[6]; measured here: PEO4 Z-AUC,-0.395
N#Cc1ccc(Cn2cncc2CN2CCN(c3cccc(Cl)c3)C(=O)C2)cc1,Potency,[1],4.68 µM (active)
same,Potency,[2],2.63 µM (active)
same,Potency,[5],inactive
same,Potency,[4],inactive
CC[C@H](NC(=O)[C@H](C)NC)C(=O)N1C[C@@H](O)C[C@H]1Cc1c(-c2[nH]c3cc(F)ccc3c2C[C@@H]2C[C@H](O)CN2C(=O)[C@H](CC)NC(=O)[C@H](C)NC)[nH]c2cc(F)ccc12,Potency,[1],5.25 µM (active)
same,Potency,[2],18.6 µM (active)
same,outcome,[3],inactive
same,Z-AUC,[6],1.52 (inactive)
same,Z-AUC,[6]; [11],1.38
same,Z-AUC,[6]; measured here: PEO4 Z-AUC,0.68
NCCCC[C@H](NC(=O)[C@@H](NC(=O)[C@H](Cc1c[nH]c2ccccc12)NC(=O)[C@H](CCCCN)NC(=O)[C@H](CCCCN)NC(=O)[C@H](Cc1c[nH]c2ccccc12)NC(=O)[C@H](Cc1c[nH]c2ccccc12)NC(=O)[C@H](CCCCN)NC(=O)[C@@H](N)CCCCN)C(c1ccccc1)c1ccccc1)C(N)=O (H-KKWWKKW[Dip]K-NH2),Potency,[1],13.2 µM (active)
same,Potency,[2],20.9 µM (active)
same,Potency,[5],inactive
same,Potency,[4],inactive
same,Z-AUC,[6],0.988 (inactive)
same,Z-AUC,[6]; [11],0.826
same,Z-AUC,[6]; measured here: PEO4 Z-AUC,0.857
Cc1ccc(Nc2cc(N[C@@H]3CCCC[C@@H]3N)nnc2C(N)=O)nc1C,Potency,[1],1.05 µM (active)
same,Potency,[2],0.934 µM (active)
same,Potency,[5],inactive
same,Potency,[4],inactive
same,Z-AUC,[6],-0.241 (inactive)
same,Z-AUC,[6]; [11],-0.11
same,Z-AUC,[6]; measured here: PEO4 Z-AUC,0.345
CCN1CCN(c2ccc(Nc3ccc(-c4ccc(C(N)=O)cc4)n4ncnc34)cc2)CC1,Potency,[1],9.2 µM (active)
same,Potency,[2],7.31 µM (active)
same,activity,[7],-0.444%
same,"activity change, negative = inhibition",[8],0%
same,activity,[9],-65.3%
same,activity,[10],-8.41%
same,Potency,[5],inactive
Cc1c(O)cccc1C(=O)NC(CSc1ccccc1)C(O)CN1CC2CCCCC2CC1C(=O)NC(C)(C)C (stereo unspecified),Potency,[1],23.5 µM (active)
same,Potency,[2],20.9 µM (active)
